From PubChem BioAssay (NCI)
About 83,000 compounds went through this panel and 20% of them were active in at least one assay; those are over-represented in the sample as a whole.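 Testing used 96-well plates and a 48-hour single-concentration exposure. Example: -40 means 40% of the starting cells died.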 Values without a mark were called inactive. Calls of active or inactive are those of the source. Rule for the calls: active = growth percent below 10; inactive = the rest.

What follows are compounds tested on T-47D breast (assay: NCI-60 one-dose screen, 48 h (100 = growth as untreated, 0 = no growth, -100 = all killed)). Conditions: 10 µM unless noted.

Row | SMILES | growth
1 | CN1C(=O)C2(SCC(C(=O)NCC(=O)OC(C)(C)C)N2C(=O)C2CCCCC2)c2ccccc21 (stereo not drawn) | 82.9%
2 | COc1cc([C@@H]2c3cc4c(cc3C(OC3O[C@@H]5COC(C)O[C@H]5[C@H](O)[C@H]3O)C3COC(=O)[C@@H]32)OCO4)cc(OC)c1O (stereo partly drawn) | 23.9%
3 | O=[N+]([O-])c1cccc(C2c3ccccc3Oc3ccccc32)c1 | 86.4%
4 | O=c1cc(Cl)[nH]c(=O)[nH]1 | 95.1%
5 | C=CCOc1ccc(/C(Cl)=N/N=C(\Cl)c2cc(OC)c(OC)c(OC)c2)cc1 | 47.6%
6 | CN(C)c1ccc(/C=c2\s/c(=C\C(=O)C(C)(C)C)[nH]c2=O)cc1 | 81.4%
7 | Cc1ccn2cc(Cc3cc(=O)oc4c3ccc3ccccc34)c(=O)nc2c1 | 85.8%
8 | Clc1ccc(CN2COc3c(ccc4cccnc34)C2)cc1Cl | 5.72% (active)
9 | COc1ccccc1N1CCN(CC(O)COc2c(Br)c(Br)c(Br)c3c2OC(C)(C)C3)CC1 (stereo not drawn) | 39.8%
10 | CCN(CC)CCNC(=O)c1c(C)[nH]c(/C=C2\C(=O)Nc3cc(NC(=O)NC(=O)c4ccc(OC)cc4F)ccc32)c1C | 104%
11 | O=C(CSc1nnc(-c2ccc(Cl)cc2)o1)Nc1ccc(C(=O)/C=C/c2ccccc2)cc1 | 107%
12 | Cn1c2ccccc2c2ssc(=S)c21 | 87.3%
13 | CN(CCNCc1ccccn1)CCNCc1ccccn1 | 0.513% (active)
14 | Cc1ccc2c(C3C(C#N)=C(N)Oc4cc5ccccc5cc43)cc(=O)oc2c1 (stereo not drawn) | 35.9%
15 | CNCCCOc1c(Br)cc(CCNC(=O)/C(Cc2ccc(OC)c(Br)c2)=N/O)cc1Br | 54.7%
16 | COC(OC)C1(c2ccccc2)NC(=O)NC1=O (stereo not drawn) | 106%
17 | CC(C)(C)OC(=O)NCc1cccc(N=C=S)c1 | 11.2%
18 | Cc1cc(-c2ccccc2)nc2ccccc12 | 99.4%
19 | O=C(Cn1c2ccccc2c2ccncc21)N/N=C\c1ccc2ccccc2c1 | 35%
20 | CC[C@H]1[C@@H]2C=C[C@@H]3[C@H]4C/C=C\C(=O)NCCC[C@@H]5NC(=O)/C(=C(O)/C=C/[C@@H]4C[C@@H]3[C@H]2C[C@H]1C)C5=O | 33.7%

Row | SMILES | growth
21 | COc1ccc(/C=C/C(=O)c2ccc(Oc3ncnc4ccccc34)cc2)cc1OC | 52.3%
22 | Cc1cc(N2CCOCC2)nc(N(CCNc2ccnc3cc(Cl)ccc23)Cc2ccco2)n1 | -6.08% (active)
23 | CC(C)(c1ccc(OCC(O)CNCc2ccco2)cc1)c1ccc(OCC(O)CNCc2ccco2)cc1 (stereo not drawn) | 72.4%
24 | CCC1CN2C(=N1)c1ccccc1-c1cc(Cl)ccc12 (stereo not drawn) | 21.9%
25 | O=C(Nc1cccc(-n2ccc3c(NC(=O)c4ccccc4)nccc32)c1)c1cccc(C(F)(F)F)c1 | 55.8%
26 | CCOc1ccc(-n2c(-c3cc(OC)c(OC)c(OC)c3)nnc2-c2ccc(OC)cc2N)cc1 | 43.4%
27 | O=C(COc1ccc(Cl)cc1)N1CCN(Cc2ccc3c(c2)OCO3)CC1 | 78.2%
28 | C=C1C(=O)O[C@H]2[C@H]1CC/C(COC(=O)c1cccc3ccccc13)=C\CC[C@@]1(C)O[C@@H]21 | -60% (active)
29 | O=C(NNC(=O)c1ccc([N+](=O)[O-])cc1)c1ccc([N+](=O)[O-])cc1 | 92%
30 | COc1ccc(-n2c(-c3ccc(NC(=O)CCCl)cc3)nnc2-c2cc(OC)c(OC)c(OC)c2)cc1 | 25.3%
31 | N#Cc1c(N)nc2c(c1N)C(c1ccc(Cl)cc1)C1=C(CCCC1=O)N2c1sc2c(c1C#N)CCCC2 (stereo not drawn) | 96.8%
32 | CS(=O)(=O)Nc1cccc(-c2ccc3ncnc(Nc4cncc(Cl)c4)c3c2)c1 | -21.9% (active)
33 | COc1cc(C(=O)NNC(=O)c2ccccc2O)cc(OC)c1OC | 82.5%
34 | C=C1C(=O)O[C@H]2[C@H]1CC/C(COC(=O)c1cc(OC)c(OC)c(OC)c1)=C\CC[C@@]1(C)O[C@@H]21 | -38.7% (active)
35 | CC(C)(CCN=C(N)Nc1ccccn1)c1ccc(C(F)(F)F)cc1 | -29.7% (active)
36 | O=C(Nc1ccc(-n2cc(-c3ccncc3)c(-c3ccc(O)c(Cl)c3)n2)cc1)c1cc(Cl)cc(Cl)c1 | 49.3%
37 | CCOc1ccccc1C(=O)N1CCN(c2cc(Cl)cc(Cl)c2)CC1 | 49%
38 | COc1ccc(/C=N/C2=NNC(C)(c3ccccc3O)N2C(Cc2c[nH]c3ccccc23)C(=O)O)cc1 (stereo not drawn) | 12.9%
39 | O=C(NCCNc1nccc(-c2c(-c3cccc(O)c3)nc3sccn23)n1)c1ccccc1O | 61.8%

The compounds below were run on BT-549 breast in the same assay as above. Conditions: 10 µM unless noted.

Row | SMILES | growth
40 | CN1C(=O)C2(SCC(C(=O)NCC(=O)OC(C)(C)C)N2C(=O)C2CCCCC2)c2ccccc21 (stereo not drawn) | 109%
41 | COc1cc([C@@H]2c3cc4c(cc3C(OC3O[C@@H]5COC(C)O[C@H]5[C@H](O)[C@H]3O)C3COC(=O)[C@@H]32)OCO4)cc(OC)c1O (stereo partly drawn) | 31.4%
42 | O=[N+]([O-])c1cccc(C2c3ccccc3Oc3ccccc32)c1 | 116%
43 | O=c1cc(Cl)[nH]c(=O)[nH]1 | 103%
44 | C=CCOc1ccc(/C(Cl)=N/N=C(\Cl)c2cc(OC)c(OC)c(OC)c2)cc1 | 89.5%
45 | CN(C)c1ccc(/C=c2\s/c(=C\C(=O)C(C)(C)C)[nH]c2=O)cc1 | 97.3%
46 | Cc1ccn2cc(Cc3cc(=O)oc4c3ccc3ccccc34)c(=O)nc2c1 | 99.5%
47 | Clc1ccc(CN2COc3c(ccc4cccnc34)C2)cc1Cl | 8.99% (active)
48 | COc1ccccc1N1CCN(CC(O)COc2c(Br)c(Br)c(Br)c3c2OC(C)(C)C3)CC1 (stereo not drawn) | 98.6%
49 | CCN(CC)CCNC(=O)c1c(C)[nH]c(/C=C2\C(=O)Nc3cc(NC(=O)NC(=O)c4ccc(OC)cc4F)ccc32)c1C | 104%
50 | O=C(CSc1nnc(-c2ccc(Cl)cc2)o1)Nc1ccc(C(=O)/C=C/c2ccccc2)cc1 | 99.8%
51 | Cn1c2ccccc2c2ssc(=S)c21 | 110%
52 | CN(CCNCc1ccccn1)CCNCc1ccccn1 | -2.61% (active)
53 | Cc1ccc2c(C3C(C#N)=C(N)Oc4cc5ccccc5cc43)cc(=O)oc2c1 (stereo not drawn) | 47.9%
54 | CNCCCOc1c(Br)cc(CCNC(=O)/C(Cc2ccc(OC)c(Br)c2)=N/O)cc1Br | 56.8%
55 | COC(OC)C1(c2ccccc2)NC(=O)NC1=O (stereo not drawn) | 114%
56 | CC(C)(C)OC(=O)NCc1cccc(N=C=S)c1 | 10.3%
57 | Cc1cc(-c2ccccc2)nc2ccccc12 | 108%
58 | O=C(Cn1c2ccccc2c2ccncc21)N/N=C\c1ccc2ccccc2c1 | 52.5%
59 | CC[C@H]1[C@@H]2C=C[C@@H]3[C@H]4C/C=C\C(=O)NCCC[C@@H]5NC(=O)/C(=C(O)/C=C/[C@@H]4C[C@@H]3[C@H]2C[C@H]1C)C5=O | -49.2% (active)

Row | SMILES | growth
60 | COc1ccc(/C=C/C(=O)c2ccc(Oc3ncnc4ccccc34)cc2)cc1OC | 60.6%
61 | Cc1cc(N2CCOCC2)nc(N(CCNc2ccnc3cc(Cl)ccc23)Cc2ccco2)n1 | 30.2%
62 | CC(C)(c1ccc(OCC(O)CNCc2ccco2)cc1)c1ccc(OCC(O)CNCc2ccco2)cc1 (stereo not drawn) | 88.7%
63 | CCC1CN2C(=N1)c1ccccc1-c1cc(Cl)ccc12 (stereo not drawn) | 42.5%
64 | O=C(Nc1cccc(-n2ccc3c(NC(=O)c4ccccc4)nccc32)c1)c1cccc(C(F)(F)F)c1 | -6.35% (active)
65 | CCOc1ccc(-n2c(-c3cc(OC)c(OC)c(OC)c3)nnc2-c2ccc(OC)cc2N)cc1 | 84%
66 | O=C(COc1ccc(Cl)cc1)N1CCN(Cc2ccc3c(c2)OCO3)CC1 | 98.3%
67 | C=C1C(=O)O[C@H]2[C@H]1CC/C(COC(=O)c1cccc3ccccc13)=C\CC[C@@]1(C)O[C@@H]21 | -45.1% (active)
68 | O=C(NNC(=O)c1ccc([N+](=O)[O-])cc1)c1ccc([N+](=O)[O-])cc1 | 89.8%
69 | COc1ccc(-n2c(-c3ccc(NC(=O)CCCl)cc3)nnc2-c2cc(OC)c(OC)c(OC)c2)cc1 | 66.6%
70 | N#Cc1c(N)nc2c(c1N)C(c1ccc(Cl)cc1)C1=C(CCCC1=O)N2c1sc2c(c1C#N)CCCC2 (stereo not drawn) | 96.1%
71 | CS(=O)(=O)Nc1cccc(-c2ccc3ncnc(Nc4cncc(Cl)c4)c3c2)c1 | 34.8%
72 | COc1cc(C(=O)NNC(=O)c2ccccc2O)cc(OC)c1OC | 120%
73 | C=C1C(=O)O[C@H]2[C@H]1CC/C(COC(=O)c1cc(OC)c(OC)c(OC)c1)=C\CC[C@@]1(C)O[C@@H]21 | -42% (active)
74 | CC(C)(CCN=C(N)Nc1ccccn1)c1ccc(C(F)(F)F)cc1 | 32.2%
75 | O=C(Nc1ccc(-n2cc(-c3ccncc3)c(-c3ccc(O)c(Cl)c3)n2)cc1)c1cc(Cl)cc(Cl)c1 | 25.8%
76 | CCOc1ccccc1C(=O)N1CCN(c2cc(Cl)cc(Cl)c2)CC1 | -13.2% (active)
77 | COc1ccc(/C=N/C2=NNC(C)(c3ccccc3O)N2C(Cc2c[nH]c3ccccc23)C(=O)O)cc1 (stereo not drawn) | 21.6%
78 | O=C(NCCNc1nccc(-c2c(-c3cccc(O)c3)nc3sccn23)n1)c1ccccc1O | 45.7%
